Results taken from PubChem BioAssay (Tox21).
Results filed as inconclusive are left out. A structure can be active in one record and inactive in another. Calls of active or inactive are those of the source. Unless noted, the call rests on the fitted dose curve; in most records, active means well fitted curve in the direction sought with a large enough effect in the repeat runs; inconclusive means weak or mixed curves; inactive means no such curve, though single readings can be large; an effect the other way counts as inactive or inconclusive.

Columns and labels:
[1] = qHTS assay to identify aromatase inhibitors - cell viability counter screen (AID 743084);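 further: cells stimulated with testosterone during compound exposure; nearly all actives have a fitted effect of over 55% in size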; further: potency means the concentration at half of the fitted maximal effect
[2] = target: Aryl hydrocarbon receptor (Homo sapiens) (UniProt P35869); assay: qHTS assay to identify small molecule that activate the aryl hydrocarbon receptor (AhR) signaling pathway (AID 743085); further: nearly all actives have a fitted effect of over 15% in size; further: potency means the concentration at half of the fitted maximal effect;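 on activation: HG2L7.5c1 human HepG2 liver cells with stably integrated DRE-driven firefly reporter; series mostly up to about 70 µM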
Aryl hydrocarbon receptor (Homo sapiens), sequence (P35869 whole entry, looked up): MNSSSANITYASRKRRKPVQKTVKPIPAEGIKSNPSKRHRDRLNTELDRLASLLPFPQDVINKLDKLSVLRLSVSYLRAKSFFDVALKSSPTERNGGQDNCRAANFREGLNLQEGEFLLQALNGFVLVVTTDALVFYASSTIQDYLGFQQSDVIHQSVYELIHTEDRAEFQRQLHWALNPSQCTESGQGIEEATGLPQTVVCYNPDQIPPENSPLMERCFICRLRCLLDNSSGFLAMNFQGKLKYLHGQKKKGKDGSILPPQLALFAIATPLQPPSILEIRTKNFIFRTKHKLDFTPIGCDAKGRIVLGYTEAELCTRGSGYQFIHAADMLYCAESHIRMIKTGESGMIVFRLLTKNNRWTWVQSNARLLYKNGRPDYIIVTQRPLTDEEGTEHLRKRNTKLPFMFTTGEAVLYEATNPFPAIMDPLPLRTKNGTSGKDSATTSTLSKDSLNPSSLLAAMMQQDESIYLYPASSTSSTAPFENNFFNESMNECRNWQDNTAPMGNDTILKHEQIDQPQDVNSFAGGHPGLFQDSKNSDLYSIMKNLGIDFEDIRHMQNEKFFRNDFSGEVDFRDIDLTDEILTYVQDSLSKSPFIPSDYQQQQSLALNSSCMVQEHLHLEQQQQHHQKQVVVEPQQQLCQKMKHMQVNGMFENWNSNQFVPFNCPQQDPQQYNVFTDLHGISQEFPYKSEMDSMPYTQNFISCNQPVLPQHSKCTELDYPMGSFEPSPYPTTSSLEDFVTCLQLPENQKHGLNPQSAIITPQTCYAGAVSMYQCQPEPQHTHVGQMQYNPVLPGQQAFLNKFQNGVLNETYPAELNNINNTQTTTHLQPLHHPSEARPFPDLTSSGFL
Outline: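 Steps: seed HepG2-AhR-luc cells; allow 5 h at 37C; pin-transfer test compound or vehicle; incubate 24 h at 37C; add viability dye (30 min, 37C) and read fluorescence; add luciferase substrate (30 min, RT) and read luminescence.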

[3] = qHTS assay to identify small molecule that activate the aryl hydrocarbon receptor (AhR) signaling pathway - cell viability counter screen (AID 743086); further: nearly all actives have a fitted effect of over 45% in size; further: potency means the concentration at half of the fitted maximal effect;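 on viability change, negative = cytotoxic: HepG2 liver cells carrying the AhR DRE luciferase reporter; series mostly up to about 70 µM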
Outline: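 Cytotoxicity counter screen: CellTiter-Fluor signal (30 min, 37 C) in 4000 HepG2 cells/well carrying the DRE-luciferase reporter, following 24 h compound exposure at 37 C.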

[4] = target: Peroxisome proliferator-activated receptor gamma (Homo sapiens) (UniProt P37231); assay: qHTS assay to identify small molecule agonists of the peroxisome proliferator-activated receptor gamma (PPARg) signaling pathway (AID 743094; active means well fitted activation curve with a large enough effect in the signal ratio in the repeat runs, not every such curve was filed as active; the % refers to the signal ratio; further: potency means the concentration at half of the fitted maximal effect)
Peroxisome proliferator-activated receptor gamma (Homo sapiens), sequence (P37231 whole entry, looked up): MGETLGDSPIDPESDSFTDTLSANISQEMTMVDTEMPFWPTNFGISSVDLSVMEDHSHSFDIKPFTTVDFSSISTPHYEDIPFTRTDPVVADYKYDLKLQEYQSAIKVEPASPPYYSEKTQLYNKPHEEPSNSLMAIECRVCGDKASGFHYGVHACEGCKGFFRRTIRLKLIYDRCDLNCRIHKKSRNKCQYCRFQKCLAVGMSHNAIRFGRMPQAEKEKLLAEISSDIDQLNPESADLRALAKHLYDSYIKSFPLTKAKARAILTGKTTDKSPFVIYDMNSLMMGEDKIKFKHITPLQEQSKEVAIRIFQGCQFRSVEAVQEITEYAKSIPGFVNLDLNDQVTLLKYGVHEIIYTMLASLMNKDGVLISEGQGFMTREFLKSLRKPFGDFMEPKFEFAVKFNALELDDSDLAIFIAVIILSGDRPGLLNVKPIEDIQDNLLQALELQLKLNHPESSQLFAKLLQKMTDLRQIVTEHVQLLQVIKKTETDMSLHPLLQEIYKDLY
Outline: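 Following 5 h plating at 37C, PPARg-bla HEK293H cells receive compound or DMSO for 17 h; fluorescence intensity is recorded after LiveBLAzer B/G loading for 1 h at room temperature.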

[5] = target: Peroxisome proliferator-activated receptor gamma (Homo sapiens) (UniProt P37231); assay: qHTS assay to identify small molecule antagonists of the peroxisome proliferator-activated receptor gamma (PPARg) signaling pathway (AID 743191; calls by dose curve; further: series mostly up to about 63 µM; nearly all actives have a fitted effect of over 30% in size)
Outline: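 Beta-lactamase reporter under UAS control in HEK293H PPARg-bla cells; compound treatment 17 h at 37C. Read-out: fluorescence intensity after 1 h room-temperature incubation with LiveBLAzer B/G FRET substrate.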

[6] = qHTS assay to identify small molecule antagonists of the peroxisome proliferator-activated receptor gamma (PPARg) signaling pathway - cell viability counter screen (AID 743194); further: nearly all actives have a fitted effect of over 55% in size
Outline: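 Viability was measured as CellTiter-Glo luminescence in GeneBLAzer PPARg UAS-bla HEK293H cells. These cells had been exposed 17 h at 37 C to compounds together with rosiglitazone at 50 nM final, with the beta-lactamase readout taken in the same wells.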

[7] = qHTS assay for small molecule agonists of the antioxidant response element (ARE) signaling pathway (AID 743202; active means well fitted activation curve with a large enough effect in the signal ratio in the repeat runs, not every such curve was filed as active; the % refers to the signal ratio; further: potency means the concentration at half of the fitted maximal effect)
Outline: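 An ARE-responsive beta-lactamase gene stably integrated in HepG2 cells serves as reporter. After 5 h plating and 16 h compound incubation at 37 C, fluorescence of the B/G FRET substrate was measured.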

[8] = qHTS assay for small molecule agonists of the antioxidant response element (ARE) signaling pathway - cell viability counter screen (AID 743203; calls by dose curve; further: nearly all actives have a fitted effect of over 55% in size)
Outline: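 Compounds in DMSO were pinned onto ARE-bla HepG2 cells plated 5 hrs earlier at 2,000 cells/well. Sixteen hours later at 37C/5% CO2, CellTiter-Glo was added and luminescence measured after 30 min at room temperature.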

[9] = qHTS assay for small molecule activators of the heat shock response signaling pathway - cell viability counter screen (AID 743209); further: nearly all actives have a fitted effect of over 50% in size
Outline: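 Counter screen for cytotoxicity in HeLa HSE-bla reporter cells. Treatment was 5 h at 37 C; viability was detected by luminescent ATP assay (CellTiter-Glo) in the same wells as the beta-lactamase read.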

[10] = qHTS assay for small molecule activators of the heat shock response signaling pathway (AID 743210; active means well fitted activation curve with a large enough effect in the signal ratio in the repeat runs, with a control signal flat, not every such curve was filed as active; the % refers to the signal ratio;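 further: HeLa cells with beta-lactamase reporter driven by heat shock elements; series mostly up to about 63 µM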)
Outline: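 In HSE-bla HeLa cells, 5 h compound incubation (37 C) precedes addition of LiveBLAzer B/G substrate; after 2.5 h at room temperature, fluorescence intensity indicates reporter induction.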

[11] = qHTS assay to identify small molecule agonists of the peroxisome proliferator-activated receptor delta (PPARd) signaling pathway - cell viability counter screen (AID 743211); further: nearly all actives have a fitted effect of over 55% in size
Outline: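 Viability of GeneBLAzer PPARd UAS-bla HEK293H cells was assessed after 17 h compound incubation at 37C, using CellTiter-Glo reagent added after the reporter read and luminescence recorded 30 min later.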

[12] = qHTS assay to identify small molecule antagonists of the peroxisome proliferator-activated receptor delta (PPARd) signaling pathway - cell viability counter screen (AID 743213); further: nearly all actives have a fitted effect of over 50% in size
Outline: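 Same-well viability: cells pre-incubated 5 h, dosed with compound plus 300 nM L165041, kept 17 h at 37 C, FRET substrate 2 h RT, then CellTiter-Glo 30 min RT and luminescence.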

[13] = target: Bile acid receptor (Homo sapiens) (UniProt Q96RI1); assay: qHTS assay to identify small molecule antagonists of the farnesoid-X-receptor (FXR) signaling pathway (AID 743217; active means well fitted inhibition curve with a large enough effect in the signal ratio in the repeat runs, not every such curve was filed as active; the % refers to the signal ratio)
Bile acid receptor (Homo sapiens), sequence (Q96RI1 whole entry, looked up): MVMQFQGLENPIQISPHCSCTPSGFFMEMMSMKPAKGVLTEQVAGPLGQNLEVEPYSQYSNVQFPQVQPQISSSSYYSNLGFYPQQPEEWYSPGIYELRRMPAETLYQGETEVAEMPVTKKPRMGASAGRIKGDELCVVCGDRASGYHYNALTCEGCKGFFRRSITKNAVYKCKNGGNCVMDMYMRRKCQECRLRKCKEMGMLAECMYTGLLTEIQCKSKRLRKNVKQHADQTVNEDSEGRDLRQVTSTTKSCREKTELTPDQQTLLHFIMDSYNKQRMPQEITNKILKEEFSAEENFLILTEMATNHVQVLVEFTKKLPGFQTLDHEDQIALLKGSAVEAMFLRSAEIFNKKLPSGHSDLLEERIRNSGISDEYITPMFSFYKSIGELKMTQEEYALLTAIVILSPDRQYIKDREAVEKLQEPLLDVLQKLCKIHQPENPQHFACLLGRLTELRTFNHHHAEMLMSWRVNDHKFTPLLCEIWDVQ
Outline: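 In this cell-based antagonist screen, inhibition of CDCA-driven (50 uM final) UAS-beta-lactamase expression in HEK 293T cells was measured by FRET fluorescence following 16 h compound exposure at 37 °C.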

[14] = qHTS assay to identify small molecule agonists of the farnesoid-X-receptor (FXR) signaling pathway - cell viability counter screen (AID 743218); further: nearly all actives have a fitted effect of over 45% in size
Outline: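 After 16 h at 37 C with test compounds, FXR-bla HEK 293T cells were given LiveBLAzer B/G substrate for 2 h at RT and then CellTiter-Glo; luminescence was taken after 30 min.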

[15] = target: Bile acid receptor (Homo sapiens) (UniProt Q96RI1); assay: qHTS assay to identify small molecule agonists of the farnesoid-X-receptor (FXR) signaling pathway (AID 743220; active means well fitted activation curve with a large enough effect in the signal ratio in the repeat runs, not every such curve was filed as active; the % refers to the signal ratio)
Outline: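 Beta-lactamase reporter under UAS control in GeneBLAzer FXR HEK 293T cells (5000/well) measured with LiveBLAzer FRET substrate after 2 h at room temperature. Compound exposure lasted 16 h at 37C.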

[16] = qHTS assay to identify small molecule antagonists of the farnesoid-X-receptor (FXR) signaling pathway - cell viability counter screen (AID 743221; active means well fitted cell-killing curve with a large enough effect in the repeat runs, not every such curve was filed as active; further: nearly all actives have a fitted effect of over 50% in size)
Outline: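 Quantitative HTS of the Tox21 10K library run in parallel with the beta-lactamase reporter read. HEK 293T cells carrying a UAS-driven bla reporter got compound and 50 uM CDCA (final) for 16 h; ATP-based luminescence followed.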

[17] = target: Peroxisome proliferator-activated receptor delta (Homo sapiens) (UniProt Q03181); assay: qHTS assay to identify small molecule agonists of the peroxisome proliferator-activated receptor delta (PPARd) signaling pathway (AID 743212; calls by dose curve)
Peroxisome proliferator-activated receptor delta (Homo sapiens), sequence (Q03181 whole entry, looked up): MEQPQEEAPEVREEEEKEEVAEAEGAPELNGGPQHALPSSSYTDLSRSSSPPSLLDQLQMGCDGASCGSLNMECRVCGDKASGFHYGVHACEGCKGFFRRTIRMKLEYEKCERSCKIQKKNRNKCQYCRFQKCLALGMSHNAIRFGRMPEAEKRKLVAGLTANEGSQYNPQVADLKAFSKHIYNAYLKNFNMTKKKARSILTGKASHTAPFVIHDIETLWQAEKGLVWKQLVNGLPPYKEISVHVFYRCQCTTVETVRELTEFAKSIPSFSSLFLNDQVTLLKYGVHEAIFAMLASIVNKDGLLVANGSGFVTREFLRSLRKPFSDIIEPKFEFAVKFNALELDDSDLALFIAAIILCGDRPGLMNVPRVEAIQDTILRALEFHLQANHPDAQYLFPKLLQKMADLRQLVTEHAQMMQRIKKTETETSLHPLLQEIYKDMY
Outline: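 HEK293H UAS-bla reporter cells, human PPARd system; compounds delivered in DMSO after 5 h plating, then at 37 C. Beta-lactamase FRET read, 2 h RT substrate step.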

[18] = target: Peroxisome proliferator-activated receptor delta (Homo sapiens) (UniProt Q03181); assay: qHTS assay to identify small molecule antagonists of the peroxisome proliferator-activated receptor delta (PPARd) signaling pathway (AID 743215; active means well fitted inhibition curve with a large enough effect in the signal ratio in the repeat runs, not every such curve was filed as active; the % refers to the signal ratio;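 further: cells stimulated with agonist L165041 at 300 nM final during compound exposure; series mostly up to about 62 µM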)
Outline: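 With L165041 present at 300 nM final, compounds were incubated 17 h at 37 C on PPARd UAS-bla HEK293H cells. A FRET-based beta-lactamase substrate was then applied for 2 h at room temperature and fluorescence intensity recorded.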

[19] = target: Vitamin D3 receptor (Homo sapiens) (UniProt P11473); assay: qHTS assay to identify small molecule agonists of the vitamin D receptor (VDR) signaling pathway (AID 743222; calls by dose curve)
Vitamin D3 receptor (Homo sapiens), sequence (P11473 whole entry, looked up): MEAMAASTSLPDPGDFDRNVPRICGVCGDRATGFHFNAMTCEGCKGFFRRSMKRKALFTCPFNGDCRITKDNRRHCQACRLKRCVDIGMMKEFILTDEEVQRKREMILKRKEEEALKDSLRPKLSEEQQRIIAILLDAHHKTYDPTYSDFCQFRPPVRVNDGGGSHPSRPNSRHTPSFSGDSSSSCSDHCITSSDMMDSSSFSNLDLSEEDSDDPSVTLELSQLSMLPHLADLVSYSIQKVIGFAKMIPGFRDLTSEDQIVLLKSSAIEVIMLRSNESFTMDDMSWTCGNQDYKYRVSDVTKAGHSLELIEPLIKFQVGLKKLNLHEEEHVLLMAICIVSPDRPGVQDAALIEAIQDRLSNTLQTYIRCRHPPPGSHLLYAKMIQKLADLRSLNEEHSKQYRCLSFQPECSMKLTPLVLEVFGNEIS
Outline: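 VDR-bla cells were seeded, left 4 h, treated with compounds in DMSO for 16 h, incubated 2 h at RT with B/G FRET substrate, and read for fluorescence.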

[20] = target: Vitamin D3 receptor (Homo sapiens) (UniProt P11473); assay: qHTS assay to identify small molecule antagonists of the vitamin D receptor (VDR) signaling pathway (AID 743223; active means well fitted inhibition curve with a large enough effect in the signal ratio in the repeat runs, not every such curve was filed as active; the % refers to the signal ratio)
Outline: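 Fluorescence from LiveBLAzer B/G FRET substrate, read after 2 h at room temperature, reflects beta-lactamase reporter activity in VDR-bla cells treated 16 h at 37C with compounds and agonist 1alpha,25-dihydroxyvitamin D3 (3 nM final).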
On the % scale 0 is the no-effect control and ±100 the full control effect.

N#Cc1cscn1
inactive: Potency [1] | Potency [2] | Potency [3] | outcome [5] | outcome [6] | Potency [7] | outcome [8] | Potency [9] | outcome [10] | outcome [11] | outcome [12] | outcome [13] | outcome [14] | outcome [15] | outcome [16]
active: Potency [4] 54.9 µM

CC(=O)C(C)O (stereo not drawn)
inactive: Potency [1] | Potency [2] | Potency [3] | Potency [4] | outcome [5] | outcome [6] | Potency [7] | outcome [8] | Potency [9] | outcome [10] | outcome [11] | outcome [17] | outcome [12] | outcome [18] | outcome [13] | outcome [14] | outcome [15] | outcome [16] | outcome [19] | outcome [20]

CCC(C)C(=O)OCCc1ccccc1 (stereo not drawn)
inactive: Potency [1] | Potency [2] | Potency [3] | Potency [4] | outcome [5] | outcome [6] | Potency [7] | outcome [8] | Potency [9] | outcome [10] | outcome [11] | outcome [17] | outcome [12] | outcome [18] | outcome [14] | outcome [15] | outcome [16]

CC(C)OC(=O)OCOP(=O)(CO[C@H](C)Cn1cnc2c(N)ncnc21)OCOC(=O)OC(C)C
inactive: Potency [1] | Potency [2] | Potency [3] | Potency [4] | outcome [5] | outcome [6] | outcome [8] | Potency [9] | outcome [10] | outcome [11] | outcome [17] | outcome [12] | outcome [18] | outcome [14] | outcome [16] | outcome [19] | outcome [20]
active: Potency [7] 11.9 µM

O=S(=O)(O)c1ccc2c(N=Nc3ccc(S(=O)(=O)O)c4ccccc34)c(O)c(S(=O)(=O)O)cc2c1
active: Potency [1] 18.8 µM | Potency [3] 13.3 µM
inactive: Potency [2] | viability change, negative = cytotoxic [3] -5.27% [at 8.47 µM] | Potency [4] | activity change, negative = cytotoxicity [6] -3.57% [at 5.95 µM] | activation [7] 7.21% [at 8.36 µM] | viability change, negative = cytotoxic [8] -0.964% [at 8.36 µM] | activity change, negative = cytotoxicity [9] 0.481% [at 5.95 µM] | activation [10] -0.859% [at 5.95 µM] | activity change, negative = cytotoxicity [11] 3.44% [at 5.95 µM] | activation [17] 0.0676% [at 5.95 µM] | ratio activity, negative = inhibition [18] 7.03% [at 6.26 µM] | activity change, negative = inhibition [13] -1.36% [at 5.95 µM] | viability change, negative = cytotoxic [14] 1.45% [at 5.95 µM] | activation [15] -0.449% [at 5.95 µM] | activity change, negative = cytotoxicity [16] -3.15% [at 5.95 µM] | activation [19] -5.96% [at 6.01 µM] | activity change, negative = inhibition [20] 8.98% [at 6.95 µM]

C=CC(=O)CCCCC
inactive: Potency [1] | Potency [2] | Potency [3] | Potency [4] | outcome [6] | Potency [7] | outcome [8] | Potency [9] | outcome [10] | outcome [11] | outcome [17] | outcome [12] | outcome [14] | outcome [16]

CCCCCCCCCCOC(C)=O
inactive: Potency [1] | Potency [2] | Potency [3] | Potency [4] | outcome [5] | outcome [6] | Potency [9] | outcome [11] | outcome [17] | outcome [12] | outcome [18] | outcome [14] | outcome [16] | outcome [20]

CC(=O)Nc1ccc(OC(=O)c2ccccc2OC(C)=O)cc1
inactive: Potency [1] | Potency [2] | Potency [3] | Potency [4] | outcome [5] | outcome [6] | outcome [8] | Potency [9] | outcome [10] | outcome [11] | outcome [17] | outcome [12] | outcome [18] | outcome [16] | outcome [19] | outcome [20]

CCCCOC(=O)C(C)O (stereo not drawn)
inactive: Potency [1] | Potency [2] | Potency [3] | Potency [4] | outcome [5] | Potency [7] | outcome [8] | Potency [9] | outcome [11] | outcome [17] | outcome [12] | outcome [18] | outcome [13] | outcome [14] | outcome [15] | outcome [16] | outcome [19] | outcome [20]

OCC1(CO)COCOC1
inactive: Potency [1] | Potency [2] | Potency [3] | Potency [4] | outcome [5] | outcome [6] | Potency [7] | Potency [9] | outcome [11] | outcome [17] | outcome [18] | outcome [13] | outcome [14] | outcome [15] | outcome [16]

Cc1ccc2c(c1)C(=O)c1ccccc1C2=O
active: Potency [2] 48.4 µM | Potency [7] 54.3 µM
inactive: Potency [1] | Potency [3] | Potency [4] | outcome [6] | outcome [8] | Potency [9] | outcome [10] | outcome [11] | outcome [17] | outcome [12] | outcome [18] | outcome [14] | outcome [16] | outcome [19] | outcome [20]

O=Cc1cc2ccccc2o1
inactive: Potency [1] | Potency [2] | Potency [3] | Potency [4] | outcome [5] | outcome [6] | Potency [9] | outcome [10] | outcome [11] | outcome [17] | outcome [12] | outcome [18] | outcome [14] | outcome [16] | outcome [19] | outcome [20]

CCC(C)OC(C)CC (stereo not drawn)
inactive: Potency [1] | Potency [2] | Potency [3] | Potency [4] | outcome [5] | outcome [6] | outcome [8] | Potency [9] | outcome [10] | outcome [11] | outcome [17] | outcome [18] | outcome [14] | outcome [16] | outcome [19]

CN(C)CCOC(=O)C(c1ccccc1)C1(O)CCCC1 (stereo not drawn)
inactive: Potency [1] | Potency [2] | Potency [3] | Potency [4] | outcome [6] | Potency [7] | outcome [8] | Potency [9] | outcome [10] | outcome [11] | outcome [17] | outcome [12] | outcome [18] | outcome [16] | outcome [19] | outcome [20]

C/C=C(\C)C(=O)OCCc1ccccc1
inactive: Potency [1] | Potency [2] | Potency [3] | Potency [4] | outcome [6] | Potency [7] | outcome [8] | Potency [9] | outcome [10] | outcome [11] | outcome [17] | outcome [12] | outcome [18] | outcome [13] | outcome [14] | outcome [15] | outcome [16]

OC[C@@H](O)C(O)[C@@H](O)CO (stereo partly drawn)
inactive: Potency [1] | Potency [2] | Potency [3] | Potency [4] | outcome [5] | outcome [6] | outcome [8] | Potency [9] | outcome [10] | outcome [11] | outcome [17] | outcome [12] | outcome [18] | outcome [14] | outcome [19]
